The source of these data is PubChem BioAssay (NCI).

Some test systems named below: BT-549 breast; MDA-MB-435 melanoma; SW-620 colon; MCF7 breast; HCT-116 colon; HCC-2998 colon; KM12 colon; T-47D breast.
Common to all, as to assay: NCI-60 one-dose screen, 48 h (100 = growth as untreated, 0 = no growth, -100 = all killed)
What all share (conditions): 10 µM

This is part of a sample that, as a whole, favours compounds with a hit. Of some 83,000 tested, about 20% had one in any assay.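 Interpretation: 100, growth as untreated; towards 0, rising growth inhibition; 0, no net growth; 0 to -100, cell death. Compounds scoring below 10 were considered active.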 Values without a mark were called inactive. Calls of active or inactive are those of the source.

For the compound `Cc1ccc(C(C)C)c(O)c1NC(=O)OC(C)C`, the growth is 96.1% in the assay with BT-549 breast; 106% in the assay on MDA-MB-435 melanoma; 103% with SW-620 colon; 92.7% in the assay on MCF7 breast; 91.9% in the assay with HCT-116 colon; 89.5% in the assay with HCC-2998 colon. Further, the growth in the assay with KM12 colon was 100%.

For `CCN(CC)CCOc1ccc2c(c1O)C(=O)c1ccccc1C2=O`, the growth is 97.2% in the assay on T-47D breast; 94.5% in the assay on MDA-MB-435 melanoma; 67.9% in the assay with SW-620 colon; 82.1% in the assay on MCF7 breast; 44.9% with HCT-116 colon; 98% in the assay with KM12 colon.

For `OC(CNc1ccnc2cc(Cl)ccc12)CNC1CCCCC1` (stereo not given), the growth with T-47D breast is 65.6%; with MDA-MB-435 melanoma, 52.5%; with SW-620 colon, 92.9%; with MCF7 breast it was 75.7%; in the assay on HCT-116 colon, 68.9%; with HCC-2998 colon it was 64.3%. Besides, in the assay with KM12 colon, the growth is 83.5%.

On to `CCN(CC)CCCOc1cccc2c1C(=O)c1cccc(OCCCN(CC)CC)c1C2=O`, for which the growth in the assay on T-47D breast is 61.7%; in the assay with MDA-MB-435 melanoma, 39.7%; with SW-620 colon, 24.4%; with HCT-116 colon it was 22.5%; in the assay with HCC-2998 colon, 57.4%; in the assay with KM12 colon, 40.9%.

Consider `Nc1cc(-c2ccc(Cl)cc2)nn1-c1nc2ccccc2nc1Cc1ccccc1`, for which the growth in the assay with T-47D breast is 85.5%; with MDA-MB-435 melanoma it was 86.8%; in the assay with MCF7 breast, 85.3%; in the assay with HCT-116 colon it was 72.8%; with HCC-2998 colon, 94.8%.

For `c1ccc(CSc2ncccc2-c2nnc(SCCN3CCOCC3)o2)cc1`, the growth with T-47D breast is 101%; in the assay on MDA-MB-435 melanoma, 114%; in the assay with SW-620 colon, 107%; in the assay on HCT-116 colon, 108%; with HCC-2998 colon, 116%; in the assay with KM12 colon it was 107%.

For the compound `O=C(CC(CC(=O)c1ccccc1)c1ccccc1O)c1ccccc1`, the growth with T-47D breast is 83%; in the assay on MDA-MB-435 melanoma, 99.1%; in the assay on SW-620 colon, 96.7%; in the assay on MCF7 breast, 89.3%; in the assay on HCT-116 colon it was 88.5%; in the assay on HCC-2998 colon, 105%. Moreover, the growth in the assay on KM12 colon is 99.8%.

As to `COc1ccc2nc3cc(Cl)ccc3c(NCCCNCCO)c2c1`, the growth in the assay on MDA-MB-435 melanoma was -69.1% (active); in the assay on SW-620 colon, -2.84% (active); with MCF7 breast, -18.6% (active); with HCT-116 colon, -50.4% (active); with HCC-2998 colon, -43.6% (active); in the assay with KM12 colon it was 3.19% (active).

As to `CCN(CC)CCOc1cccc2c1C(=O)c1cccc(OCCN(CC)CC)c1C2=O`, the growth in the assay on T-47D breast is 92.2%; in the assay on MDA-MB-435 melanoma, 32.5%; in the assay with SW-620 colon, 20.8%; in the assay with MCF7 breast it was 9.16% (active); in the assay on HCT-116 colon, 7.44% (active); in the assay with HCC-2998 colon, 54.7%. For the same compound, the growth in the assay with KM12 colon was 33.9%.

Turning to `COc1ccc(/C=c2\sc3n(c2=O)C(c2cc(OC)c(OC)c(OC)c2)C=C(c2ccc(OC)c(OC)c2)N=3)cc1OC` (stereo not given), the growth was 88.5% with BT-549 breast; 86.1% in the assay with MDA-MB-435 melanoma; 109% with SW-620 colon; 86.2% in the assay with MCF7 breast; 89.4% with HCT-116 colon; 106% with HCC-2998 colon. For the same compound, in the assay with KM12 colon, the growth was 95.8%.

On to `Nc1ncnc2c1ncn2C1(CO)OCC(O)C(O)C1O` (stereo not given), for which the growth in the assay with T-47D breast is 96.2%; in the assay with MDA-MB-435 melanoma it was 107%; with SW-620 colon, 110%; with HCT-116 colon it was 108%; with HCC-2998 colon, 101%; in the assay with KM12 colon, 98.6%.

Regarding `CCN(CC)CCCC(C)Nc1c2ccc(Cl)cc2nc2ccc(OC)cc12` (stereo not given), the growth in the assay with T-47D breast is 14%; in the assay on MDA-MB-435 melanoma, -18.9% (active); in the assay on SW-620 colon, -19.1% (active); with MCF7 breast it was -11.6% (active); in the assay with HCT-116 colon, 12.3%; with HCC-2998 colon, 15.3%. Besides, the growth with KM12 colon is 22.1%.

Regarding `CCOC(=O)c1cc(C(=O)c2cc(OC)c(OC)c(OC)c2)n2ncc3ccccc3c12`, the growth with T-47D breast is 77.1%; in the assay with MDA-MB-435 melanoma it was 7.14% (active); in the assay with SW-620 colon, 35.8%; with HCT-116 colon, 50.8%; in the assay on HCC-2998 colon it was 93.2%; with KM12 colon it was 39.6%.

Take `CC1=NN(C(=O)c2nn(-c3ccc(Cl)cc3)cc2O)C(=O)C1`: the growth was 48.5% in the assay on T-47D breast; 59.8% with MDA-MB-435 melanoma; 46.3% in the assay on SW-620 colon; 52.4% in the assay with MCF7 breast; 28.5% in the assay on HCT-116 colon; 54.1% with HCC-2998 colon. Besides, the growth with KM12 colon is 49%.

Consider `Cc1cc(SCc2ccccc2)nc(N)n1`, for which the growth in the assay with MDA-MB-435 melanoma is 99.2%; with SW-620 colon, 105%; with MCF7 breast it was 93.8%; in the assay on HCT-116 colon, 102%; in the assay on HCC-2998 colon, 108%; in the assay on KM12 colon, 115%.

Take `Cc1ccc(NC(=O)N2CCCCC2)cc1[N+](=O)[O-]`: the growth with T-47D breast was 121%; with SW-620 colon it was 73.3%; in the assay with MCF7 breast, 92.9%; in the assay on HCT-116 colon, 94.7%; in the assay with HCC-2998 colon, 103%; in the assay on KM12 colon, 111%.

Regarding `CSc1nc2c(c(=O)n1C)CN(Cc1ccccc1)C(=O)CN2`, the growth in the assay with T-47D breast is 95%; in the assay with MDA-MB-435 melanoma, 60%; in the assay on SW-620 colon, 95.7%; in the assay with MCF7 breast it was 89.6%; in the assay on HCT-116 colon it was 92.6%; in the assay on HCC-2998 colon, 85.4%. Also, the growth in the assay on KM12 colon was 85.7%.

With `Nc1nc(N)c(N)c(Nc2ccc(CCO)cc2)n1`, the growth in the assay with T-47D breast was 102%; in the assay on MDA-MB-435 melanoma, 104%; in the assay with SW-620 colon, 94%; with MCF7 breast, 105%; in the assay with HCT-116 colon it was 104%; in the assay on KM12 colon, 101%.

Consider `Clc1ccc(Cc2ccncc2)cc1`, for which the growth in the assay on BT-549 breast was 99.9%; with MDA-MB-435 melanoma, 112%; with SW-620 colon, 105%; in the assay with MCF7 breast it was 97.5%; in the assay on HCT-116 colon, 101%; with HCC-2998 colon it was 95.6%. Also, the growth in the assay with KM12 colon is 102%.

For `IC(I)I`, the growth is 103% in the assay with BT-549 breast; 102% with SW-620 colon; 100% in the assay on MCF7 breast; 106% in the assay on HCT-116 colon; 98% in the assay with HCC-2998 colon; 104% in the assay on KM12 colon.

On to `CCCC1(CN2c3ccccc3Sc3ccc(Cl)cc32)CCN(CC)C1` (stereo not given), for which the growth was -94.7% (active) in the assay with MDA-MB-435 melanoma; -94.7% (active) in the assay on SW-620 colon; -93.7% (active) with MCF7 breast; -100% (active) with HCT-116 colon; -49.5% (active) in the assay with HCC-2998 colon; -44.5% (active) with KM12 colon.

Regarding `Nc1nccc(OCCO)n1`, the growth is 94.1% in the assay on T-47D breast; 104% in the assay with MDA-MB-435 melanoma; 107% with SW-620 colon; 91.2% in the assay with MCF7 breast; 97.8% in the assay on HCT-116 colon; 97.4% in the assay with HCC-2998 colon. Further, the growth with KM12 colon is 97.8%.

As to `O=C(CCl)Oc1ccc(OC(=O)CCl)cc1`, the growth is 46.9% in the assay on BT-549 breast; 85.3% in the assay with MDA-MB-435 melanoma; 89.8% in the assay on SW-620 colon; 77.9% in the assay with MCF7 breast; 94.5% in the assay on HCT-116 colon; 109% with HCC-2998 colon. Besides, in the assay with KM12 colon, the growth is 83.7%.

For `O=S(=O)(O)c1ccc(Cl)cc1`, the growth is 97.8% in the assay on T-47D breast; 109% with MDA-MB-435 melanoma; 101% with SW-620 colon; 91.4% in the assay on MCF7 breast; 98.4% in the assay on HCT-116 colon; 99.2% in the assay on KM12 colon.

In the case of `O=C1CC(=O)N(C(=O)c2nn(-c3ccc(Cl)cc3)cc2O)N1`, the growth is 23.4% in the assay on T-47D breast; 48.1% in the assay with MDA-MB-435 melanoma; 59.9% in the assay with SW-620 colon; 22.1% in the assay with HCT-116 colon; 47.4% in the assay with HCC-2998 colon; 46.5% with KM12 colon.
